Measurements reported in PubChem BioAssay AID1159580 (chemical genetic matrix, 2015).
The campaign covered roughly 5,500 compounds. About 2,000 (36%) were called active. About 18% were inconclusive and are not listed. No stated cut-off is given here; in the data, active means normalized growth mostly below about 0.91 (no sharp cut-off); inconclusive means no clear call, values can overlap the other calls; inactive means mostly above about 0.92. The list shows a part of the results.

Test: chemical genetic growth profiling, strain panel (AID 1159580);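 further: tested at 20 µM; growth read once vehicle control cultures reached saturation at 30 °C; 1 = growth at the plate median or of vehicle wells; lower values mean less growth of the strain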
Details: S. cerevisiae deletion strains, growth OD

Measured: normalized growth

N=C(N)SCc1nc(-c2ccc(Cl)cc2)no1
inactive: locus YAR019C, strain CDC15, active compounds read low 0.979 | locus YBL105C, strain PKC1, active compounds read low 0.985 | locus YBR135W, strain CKS1, active compounds read low 0.981 | locus YBR136W, strain MEC1, active compounds read low 0.984 | locus YBR160W, strain CDC28, active compounds read low 0.984 | locus YDL017W, strain CDC7, active compounds read low 0.977 | locus YDL028C, strain MPS1, active compounds read low 0.977 | locus YDL101C, strain DUN1, active compounds read low 0.99 | locus YDL108W, strain KIN28, active compounds read low 0.976 | locus YDL132W, strain cdc53, active compounds read low 0.99 | locus YDL214C, strain PRR2, active compounds read low 0.975 | locus YDR052C, strain DBF4, active compounds read low 0.99 | locus YDR054C, strain cdc34, active compounds read low 0.978 | locus YDR226W, strain ADK1, active compounds read low 0.978 | locus YDR477W, strain SNF1, active compounds read low 0.977 | locus YER123W, strain YCK3, active compounds read low 0.989 | locus YER133W, strain GLC7, active compounds read low 0.986 | locus YFL009W, strain cdc4, active compounds read low 0.983 | locus YFL029C, strain CAK1, active compounds read low 0.978 | locus YFR003C, strain YPI1, active compounds read low 0.982 | locus YFR019W, strain FAB1, active compounds read low 0.973 | locus YFR028C, strain CDC14, active compounds read low 0.986 | locus YGR040W, strain KSS1, active compounds read low 0.98 | locus YGR052W, strain FMP48, active compounds read low 1.03 | locus YGR092W, strain DBF2, active compounds read low 0.987 | locus YHR030C, strain SLT2, active compounds read low 0.949 | locus YHR079C, strain IRE1, active compounds read low 0.96 | locus YHR082C, strain KSP1, active compounds read low 1.06 | locus YHR205W, strain SCH9, active compounds read low 0.828 | locus YIL147C, strain SLN1, active compounds read low 0.985 | locus YJL095W, strain BCK1, active compounds read low 1.01 | locus YJL128C, strain PBS2, active compounds read low 0.929 | locus YJL157C, strain FAR1, active compounds read low 0.974 | locus YJR016C, strain ILV3, active compounds read low 0.987 | locus YJR066W, strain TOR1 (second series), active compounds read low 0.981 | locus YJR066W, strain TOR1, active compounds read low 1.11 | locus YKL048C, strain ELM1, active compounds read low 0.982 | locus YKL067W, strain YNK1, active compounds read low 0.984 | locus YKL101W, strain HSL1, active compounds read low 0.992 | locus YKL193C, strain SDS22, active compounds read low 0.985 | locus YKL203C, strain TOR2, active compounds read low 1.05 | locus YLR113W, strain HOG1, active compounds read low 0.989 | locus YLR133W, strain CKI1, active compounds read low 0.98 | locus YLR403W, strain SFP1, active compounds read low 0.911 | locus YML070W, strain DAK1, active compounds read low 0.996 | locus YMR001C, strain CDC5, active compounds read low 0.981 | locus YMR205C, strain PFK2 (second series), active compounds read low 0.981 | locus YMR277W, strain FCP1, active compounds read low 0.985 | locus YNL006W, strain LST8, active compounds read low 0.981 | locus YNL020C, strain ARK1, active compounds read low 0.986 | locus YNL161W, strain CBK1, active compounds read low 0.983 | locus YNL183C, strain NPR1, active compounds read low 1.1 | locus YNL207W, strain RIO2, active compounds read low 0.978 | locus YNL222W, strain SSU72, active compounds read low 0.984 | locus YNL307C, strain MCK1 (second series), active compounds read low 0.983 | locus YOL078W, strain AVO1, active compounds read low 0.981 | locus YOL136C, strain PFK27, active compounds read low 0.97 | locus YOR061W, strain CKA2, active compounds read low 0.986 | locus YOR119C, strain RIO1, active compounds read low 1.05 | locus YOR231W, strain MKK1, active compounds read low 1.03 | locus YOR329C, strain SCD5, active compounds read low 0.982 | locus YPL031C, strain PHO85, active compounds read low 0.964 | locus YPL153C, strain RAD53, active compounds read low 0.964 | locus YPL204W, strain HRR25, active compounds read low 0.953 | locus YPL209C, strain IPL1, active compounds read low 0.986 | locus YPL256C, strain CLN2, active compounds read low 0.925 | locus YPR025C, strain CCL1, active compounds read low 0.987 | locus YPR106W, strain ISR1, active compounds read low 0.978 | locus YPR111W, strain DBF20, active compounds read low 0.981 | strain NNK1, active compounds read low 0.992 | strain TSCII, active compounds read low 0.983
